Assay results published in the supplement of paper PMC4206461.

Each molecule was assayed on Pseudomonas aeruginosa PA14 wild type (assay: respiration area under curve with compound as sole nitrogen source, 24 h (OmniLog AUC (arbitrary units)); higher = more respiration / better utilisation as nitrogen source, active = 2000 or more). Conditions: plate: PM8.
Description: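 Biolog Phenotype MicroArray plates PM6-PM8: each di/tripeptide is the sole nitrogen source (IF-0 medium with succinate/ferric citrate and dye mix A). Tetrazolium reduction was read in the OmniLog every 15 min for 24 h at 37°C and summarised as area under the respiration curve (arbitrary units). The paper counts values below 2000 as no respiration and above 8000 as solid respiration. Replicate datasets are averaged.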

SMILES	respiration area under curve
N[C@@H](Cc1ccc(O)cc1)C(=O)NCC(=O)NCC(=O)O	11300 (active)
